# A selection: hits, their analogues and other compounds. The true share with any hit is near 2.3%.
# Bcl-xL primary: blocks human Bcl-xL binding to Bim BH3 peptide; inhibition, % at 10.9 µM; GST-Bcl-xL / FITC-Bim BH3 peptide fluorescence polarization; AID 2129; Q07817; actives 0.7% (n = 320,000);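 active means inhibition above the mean of all tested compounds plus 3 SD, cutoff set per campaign, cut at about 30% in these data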;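 further: inhibitors lower millipolarization by displacing the labeled peptide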
# Target sequence (Q07817 whole entry, looked up): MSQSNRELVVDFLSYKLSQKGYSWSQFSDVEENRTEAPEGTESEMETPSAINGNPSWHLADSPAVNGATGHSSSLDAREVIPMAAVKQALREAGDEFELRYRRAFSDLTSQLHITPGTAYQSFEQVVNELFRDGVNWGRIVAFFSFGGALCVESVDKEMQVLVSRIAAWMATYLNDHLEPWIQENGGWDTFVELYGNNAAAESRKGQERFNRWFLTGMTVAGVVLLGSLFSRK
# GLD-1 TGE inh: GLD-1-TGE RNA interaction inhibition (C. elegans). Q17339. purified GLD-1 + fluorescein TGE RNA, fluorescence polarization. inhibition, % at 5.96 µM. actives 0.44% (n = 320,000);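 active means percent inhibition above a per-plate cutoff, the plate mean of test compounds plus 3 SD, cut at about 30% in these data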
# MCL1 BIM primary: disrupts human MCL1 binding to BIM-BH3 peptide; GST-MCL1 / FITC-Bim-BH3 fluorescence polarization; inhibition, % at 10.9 µM; actives 0.68% (n = 320,000); AID 2057;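 active means inhibition above the mean inhibition of all tested compounds plus 3 SD, set per campaign, cut at about 40% in these data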;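 further: higher means more loss of mP so more displacement of Bim peptide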
# Target sequence (Q07820 whole entry, looked up): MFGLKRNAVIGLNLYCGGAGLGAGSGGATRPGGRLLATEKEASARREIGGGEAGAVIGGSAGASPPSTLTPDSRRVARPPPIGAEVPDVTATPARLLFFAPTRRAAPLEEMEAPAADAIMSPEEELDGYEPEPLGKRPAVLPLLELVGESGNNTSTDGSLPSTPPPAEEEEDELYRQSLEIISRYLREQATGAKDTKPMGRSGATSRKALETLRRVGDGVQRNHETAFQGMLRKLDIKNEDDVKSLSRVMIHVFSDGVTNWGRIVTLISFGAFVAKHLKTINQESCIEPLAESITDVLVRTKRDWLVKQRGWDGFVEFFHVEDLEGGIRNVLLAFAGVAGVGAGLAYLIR
# Mcl1-Bid inh: disrupts binding of human Mcl-1 to Bid peptide | Q07820 | inhibition, % at 21.7 µM | actives 0.97% (n = 220,000) | AID 1021 | TR-FRET Mcl-1/Bid-Dy647 peptide binding, 1536-well;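 active means compounds that cut the binding signal by more than half at the single screening dose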;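 further: His-tagged Mcl-1 with europium anti-His antibody binding Bid BH3 peptide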
# Mcl1-Noxa inh: Mcl-1/Noxa interaction inhibition. Q07820. TR-FRET Mcl-1/Noxa peptide binding, 2 h. inhibition, % at 21.7 µM. actives 1.5% (n = 220,000);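 active means compounds that cut the protein-peptide binding signal by more than 50% relative to plate controls in a single-dose test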;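 further: His-tagged Mcl-1 with rhodamine Noxa BH3 peptide and terbium anti-His antibody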
# Bim-Mcl-1: disrupts Bim peptide binding to human Mcl-1. actives 0.1% (n = 190,000). Q07820. Bead-based flow cytometry, Bim peptide-Mcl-1 binding. AID 1009. inhibition, % at 10 µM; in the data active means inhibition above about 40%
# Hits are given with their value; n = inactive; x = no result shown; ! = not confirmed by another sample.
SMILES,Bcl-xL primary,GLD-1 TGE inh,MCL1 BIM primary,Mcl1-Bid inh,Mcl1-Noxa inh,Bim-Mcl-1
COc1cc(/C=N/Nc2ccccc2[N+](=O)[O-])cc(OC)c1O,n,n,n,n,58,n
CC1CCc2sc(C(=O)NN)cc2C1 (stereo not drawn),n,72,n,n,n,n
Cc1cc(OCc2cc(C(=O)N(C)C(C)c3ccccn3)no2)cc(C)c1Cl (stereo not drawn),n,n,n,x,x,x
Cc1cc(Cl)ccc1OCCCC(=O)OCC(=O)Nc1cccc(S(N)(=O)=O)c1,n,n,n,x,x,x
CC(=O)Nc1ccc(/C=N/NC(=S)NC(C)C)cc1,n,n,n,n,52.5,n
Cc1ccccc1N1CCN(CC(=O)Nc2ccccc2C(=O)NC2CC2)CC1,n,n,n,x,x,x
CC(NC(=O)c1cc(F)c(F)cc1Cl)C1CC2CCC1C2 (stereo not drawn),40.6,n,n,x,x,x
O=Cc1ccc2oc3nc4n(c(=O)c3c(=O)c2c1)CCCS4,n,n,n,n,73,n
Cc1cc(=O)oc2cc(OCc3ccc(C(=O)OCC(=O)NC4CCS(=O)(=O)C4)cc3)ccc12 (stereo not drawn),n,n,n,n,n,x
CCC(C)[C@H](NC(=O)[C@@H]1Cc2c([nH]c3ccccc23)C2c3ccccc3C(=O)N21)C(=O)N1CCC[C@@H]1C(=O)O (stereo partly drawn),n,n,n,x,x,x
CC(NCCN(C)C)C(=O)C12CC3CC(CC(C3)C1)C2 (stereo not drawn),n,n,n,n,n,x
CC(=O)c1sc(-c2ccc(Cl)cc2)cc1N,n,n,n,56.0,n,x
COc1cc(C(=O)OCC(=O)NC2CCCCCC2)ccc1OCC(C)C,n,n,n,x,x,x
O=C(O)c1cc(Cl)c2c(c1)[C@@H]1C=CC[C@@H]1[C@H](c1ccc(S(=O)(=O)N3CCOCC3)cc1)N2,40,n,48,n,n,n
Cc1nc(SC(C)C(=O)c2c(N)n(C)c(=O)n(C)c2=O)c2c(C)c(C)sc2n1 (stereo not drawn),n,n,n,x,x,x
CC(=O)N(CCCNC(=O)c1ccccc1)C(=O)c1ccccc1,n,n,n,x,x,x
C=CCn1cc(CN2CCC(C(=O)Nc3cccc(-c4cccc(Cl)c4)c3)CC2)c(C)n1,n,n,n,x,x,x
NC(=O)c1ccc(NC(=O)COc2cccc3ccccc23)cc1,n,n,n,x,x,x
OCCN1CCN(c2nc(NCc3ccco3)c3ccccc3n2)CC1,n,n,n,n,51,n
NC(=O)c1ccc(-n2nnnc2SCC(=O)Nc2ccccc2F)cc1,n,n,n,x,x,x
Oc1ccc(Br)cc1-c1cc(-c2ccco2)[nH]n1,n,n,n,n,63.9,n
Cc1ccc(C)c(NC2=C(Cl)C(=O)OC2OC(=O)c2ccco2)c1 (stereo not drawn),n,n,n,n,57,n
COc1ccc(C(=O)N/N=C/c2ccc(OC(=O)c3cccc4ccccc34)c([N+](=O)[O-])c2)cc1,n,n,n,n,51,n
O=C(CSc1nc(-c2ccccc2)cc(=O)[nH]1)Nc1ccc(F)c(F)c1,n,n,n,x,x,x
CC(C)(C)CNC(=O)c1cccc2c1C(=O)c1ccc(N3CCCC3)cc1S2(=O)=O,x,31.6,x,x,x,x
SMILES,Bcl-xL primary,GLD-1 TGE inh,MCL1 BIM primary,Mcl1-Bid inh,Mcl1-Noxa inh,Bim-Mcl-1
COC(CNC(=O)c1ccc2nc(-c3cccs3)c(-c3cccs3)nc2c1)OC,n,n,n,94,n,n
COc1ccc(NC2CCCN(C(=O)c3cc(CC(C)C)nc(N)n3)C2)cc1 (stereo not drawn),n,n,n,x,x,x
CCN(CCO)c1ccc(-n2c(N)c(C(=O)OC)c3nc4ccccc4nc32)cc1,n,n,n,n,51.7,n
COc1cc2[nH]c(=S)nc(NCCc3ccc(S(N)(=O)=O)cc3)c2cc1OC,n,n,n,n,59,n
Cc1[nH]c2ccc(C(=O)NCCCN(C)C3CCCCC3)cc2c1C,n,n,n,x,x,x
Cc1cccnc1NC(=O)CSc1nnc(CNC(=O)c2cccc([N+](=O)[O-])c2)n1C,n,n,n,x,x,x
O=C(NCCN1CCN(C(=O)c2ccc([N+](=O)[O-])cc2)CC1)C(=O)NCc1ccccc1,n,n,n,x,x,x
Cn1nnnc1SCC1=C(C(=O)O)N2C(=O)[C@@H](NC(=O)[C@H](O)c3ccccc3)[C@H]2SC1,n,n,n,n,51,n
CCOC(=O)Nc1ccc2c(c1)N(C(=O)OCCN(C)C)c1ccccc1CC2,n,n,n,75.8!,n,n
Cc1cccn2c(=O)c3cc(C#N)c(=NC(=O)c4ccccc4)n(Cc4ccco4)c3nc12,34.7,n,n,x,x,x
O=C(CN1CCN(c2ccc(O)cc2)CC1)Nc1ccc(SC(F)F)cc1,n,n,n,n,70,n
NNC(=O)COc1ccccc1F,n,n,n,n,n,47
O=C1C(C2=NC(C(=O)O)C3C(=O)N(c4ccc(Cl)cc4)C(=O)C23)=C(O)c2ccccc21 (stereo not drawn),n,n,n,n,63.2,n
CCN1C(=O)/C(=C2\C=Cc3cc(C)ccc3N2CC)OC1=S,n,n,n,n,n,n
CN(C)S(=O)(=O)c1ccc(Cl)c(NC(=O)CSc2nnnn2-c2ccc(O)cc2)c1,x,x,x,56,n,n
Cc1cc(O)ccc1Nc1nc2ccccc2nc1Nc1ccc(O)cc1C,n,n,n,n,67.5,n
CC(=O)Nc1nonc1NC(=O)CSc1ccccn1,n,83,n,n,n,n
Clc1nc(-c2cccnc2)nc2scc(-c3ccccc3)c12,n,n,n,n,n,n
CCn1nc(C)c(CNC(=O)C2CCC(=O)N(CCc3ccc(Cl)cc3)C2)c1C (stereo not drawn),n,n,n,x,x,x
COc1cc(CN2CCCC(N3CCN(c4ccc(F)cc4)CC3)C2)ccc1F (stereo not drawn),n,n,n,x,x,x
O=C(CCS(=O)(=O)c1ccccc1)Nc1ccccc1-c1nc2ccccc2s1,n,n,n,75,n,n
CC(OC(=O)c1ccc2c(c1)C(=O)N(Cc1ccncc1)C2=O)C(=O)Nc1cccc(Cl)c1Cl (stereo not drawn),n,n,n,64,n,n
O=C(O)CN1C(=O)/C(=C\c2cc(Br)ccc2OCc2ccccc2Cl)SC1=S,n,n,57,x,x,x
COc1ccc(O)c(-c2cn[nH]c2-c2cccs2)c1,n,n,n,n,54.7,n
COc1ccc(NC2c3ncccc3C(=O)N2Cc2ccccc2)c(OC)c1 (stereo not drawn),n,n,n,64,n,n
CC(C)n1cc(CN2CCN(C)C(CCO)C2)c2ccccc21 (stereo not drawn),n,n,n,x,x,x
COc1cccc(-n2c(SCc3ccccn3)nc3c(c2=O)SCC3)c1,n,n,n,82.1,n,n
c1cncc(-c2nc(NCc3ccco3)c3ccccc3n2)c1,n,n,n,53,51,n
